Hit rate of the full screen: of about 330,000 compounds, about 10,000 (3%) were called active. The sample holds actives, similar compounds and a random draw of the others, so the mix is not that of the screen. A number with no mark means an inactive call.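 Rule for the calls: active = inhibition of at least 50% at 8 µM in the primary screen; inactive = the rest.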
target: Protein Mdm4 (Homo sapiens) + E3 ubiquitin-protein ligase Mdm2 (Homo sapiens) (UniProt O15151+Q00987); experiment: disruptors of Mdm2/MdmX RING complex – cell-based, luminescence, split luciferase, SaOS-2, uHTS, primary screen (AID 485346); settings: SaOS-2 split-luciferase Mdm2/MdmX complementation, at 8 µM, stronger effect = higher value
Sequence (O15151 whole entry, looked up): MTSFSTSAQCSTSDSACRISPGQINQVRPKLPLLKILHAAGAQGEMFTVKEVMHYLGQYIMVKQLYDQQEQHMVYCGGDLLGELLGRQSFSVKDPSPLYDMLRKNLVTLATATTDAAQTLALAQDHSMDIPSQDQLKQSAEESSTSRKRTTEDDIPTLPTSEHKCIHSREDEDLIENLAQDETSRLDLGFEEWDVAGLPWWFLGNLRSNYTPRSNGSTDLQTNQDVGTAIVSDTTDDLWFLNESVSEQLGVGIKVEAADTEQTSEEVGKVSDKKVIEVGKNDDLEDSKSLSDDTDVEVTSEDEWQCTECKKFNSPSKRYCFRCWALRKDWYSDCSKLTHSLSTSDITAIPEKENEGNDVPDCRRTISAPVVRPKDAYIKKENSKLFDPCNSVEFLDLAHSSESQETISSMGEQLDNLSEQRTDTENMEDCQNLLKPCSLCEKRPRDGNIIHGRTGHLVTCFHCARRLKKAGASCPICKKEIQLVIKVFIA
Sequence (Q00987 whole entry, looked up): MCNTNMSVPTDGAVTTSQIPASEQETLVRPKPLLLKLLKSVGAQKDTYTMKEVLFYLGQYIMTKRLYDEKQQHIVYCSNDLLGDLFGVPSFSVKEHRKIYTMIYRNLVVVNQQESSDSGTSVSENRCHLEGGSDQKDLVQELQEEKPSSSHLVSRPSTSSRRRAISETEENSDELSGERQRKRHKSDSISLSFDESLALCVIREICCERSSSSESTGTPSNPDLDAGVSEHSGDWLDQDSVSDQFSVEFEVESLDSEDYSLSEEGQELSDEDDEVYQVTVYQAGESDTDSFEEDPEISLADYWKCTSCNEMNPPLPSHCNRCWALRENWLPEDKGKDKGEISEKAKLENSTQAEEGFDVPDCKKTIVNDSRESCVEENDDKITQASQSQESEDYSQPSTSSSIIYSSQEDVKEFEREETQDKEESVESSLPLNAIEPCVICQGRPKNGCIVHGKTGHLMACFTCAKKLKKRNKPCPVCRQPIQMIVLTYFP

Structure (SMILES) | inhibition
Cc1ccc(S(=O)(=O)N(C)CC(=O)NCCc2c[nH]c3ccccc23)cc1 | 6.29%
COC(=O)c1ccc(NC(=O)c2cc(Cl)ccc2OC)cc1 | 92.4% (active)
COc1cc(C(C)=O)ccc1OC(C)C(=O)Nc1ccc(S(=O)(=O)N2CCCC2)cc1 (stereo not drawn) | 9.67%
COc1cccc(OC)c1C(=O)Nc1sc2c(c1C(N)=O)CCCC2 | 19%
CCCc1ccc(C(=O)COC(=O)CN2C(=O)NC3(CCCCC3C)C2=O)cc1 (stereo not drawn) | 11.7%
CN(C)/C=C(/C(=O)c1ccccc1Cl)S(C)(=O)=O | -2.89%
C=CCNC(=S)NNc1ncnc2sc3c(c12)CC(C)(C)OC3 | 10.5%
Cc1ccnc(SCC(=O)Nc2cccc(S(=O)(=O)N3CCOCC3)c2)n1 | 15.8%
O=C(Nc1nc(-c2cccnc2)cs1)c1ccccc1F | -52.4%
Cc1c(NC(=O)CSc2nnc(-c3cccnc3)n2N)c(=O)n(-c2ccccc2)n1C | -18.9%
CC(=O)N/C(=C\c1ccccc1)C(=O)OC(C)C(=O)N(C)c1ccccc1 (stereo not drawn) | 19.3%
CCOc1ccc(NC(=O)CN(C)C(=O)Cc2sc(C)nc2-c2ccc(F)cc2)cc1OCC | 10.8%
COc1ccc(-c2c(C)cc3oc(=O)cc(-c4ccccc4)c3c2C)cc1OC | 7.66%
CSCC[C@H](NC(=O)NCc1cccs1)C(=O)O | 3.11%
COc1cc(N=Cc2c(O)c3ccccc3oc2=O)c(OC)cc1Cl | 20.6%
COc1ccc(-c2n[nH]c(C)c2-c2ccc(OC)c(OC)c2)c(O)c1 | 62.5% (active)
COc1ccc(-c2cn3ccc(C)cc3n2)cc1 | 33.6%
COc1cccc(/C=N/Nc2ccc(Cl)nn2)c1 | -64.5%
CC(=O)c1ccc(OCCCC(=O)Nc2ccc(C)c(S(=O)(=O)N3CCOCC3)c2)cc1 | 13.1%
Cc1ccc(O)c(NC(=S)NC(=O)COc2ccc(Br)cc2)c1 | -6.04%

Structure (SMILES) | inhibition
Cc1cc([N+](=O)[O-])c(-c2ccc(/C=N/n3cnnc3)o2)cc1Cl | 26.5%
CCOc1ccccc1C1CC(c2cccc(NS(C)(=O)=O)c2)=NN1C(=O)c1ccccc1 (stereo not drawn) | 8.21%
CCCCN(C)CCNC(=O)CSCc1ccc(C)cc1 | 7.69%
C=CCC[C@H](Cc1ccc(F)cc1)C(=O)OC[C@@H](NC(=O)[C@@H](CC=C)CC(=O)N[C@H](CO)Cc1ccccc1)C(C)(C)C | 46.7%
N#Cc1cccc(CSc2ncnc(N)n2)c1 | 7.81%
COc1ccc(NC(=O)CCCC2CCCCC2)c(OC)c1 | -13.7%
CC1=C(C)CC(C(=O)NNC(=O)c2ccccc2O)C(C(=O)O)C1 (stereo not drawn) | 60.5% (active)
O=C(Nc1ccc(C(=O)N2CCOCC2)cc1)Nc1cccc(C(F)(F)F)c1 | 54.6% (active)
CN=C(NC#N)NCCSCc1nc[nH]c1C | 2.92%
COc1ccc(-c2[nH]ncc2CN(C)Cc2c(C)n[nH]c2C)c(OC)c1 | 15.3%
CCN(CC(=O)Nc1c(F)cccc1F)C(=O)c1ccc(-c2ccc(C(C)=O)cc2)o1 | -16.4%
CCC(C)(C(=O)Nc1ccccc1C)N(C(=O)CNC(C)=O)c1ccc(C)cc1 (stereo not drawn) | -5.46%
COc1ccc(-c2sc3ccc(OC)cc3c2C#Cc2ccccn2)cc1 | 40.5%
Oc1ccc(/C=N/Nc2nc(-c3ccccc3F)nc3ccccc23)c(O)c1 | 69% (active)
O=C(NCCc1ccc(F)cc1)c1ccc(S(=O)(=O)N2CCCCC2)cc1 | 0.124%
O=C1CCC/C=C/C[C@@H](CC(=O)N(CCO)Cc2ccccc2)C(=O)NC[C@H](c2ccccc2)O1 | -21.8%
Cn1c(=O)n(Cc2ccco2)c(=N)c2c3c(sc21)CCCC3 | 15.6%
CCOC(=O)C1=CN(Cc2ccc(Br)cc2)S(=O)(=O)NC1C (stereo not drawn) | 12.1%
Cc1cccc(NC(=O)c2nc[nH]c2C(=O)NCC(=O)OCc2ccccc2)c1 | 10.4%
Cc1ccc(S(=O)(=O)N(Cc2ccccc2)c2ccccn2)cc1[N+](=O)[O-] | 23.2%

Structure (SMILES) | inhibition
CCOCCCNC(=S)N1CCC(NC(=O)C2CCCCC2)CC1 | 15.2%
CC1(C)CC(N2CCN(C(c3ccccc3)c3ccccc3)CC2)=CC(=[N+]2CCCCC2)C1 | 90.1% (active)
Cc1ccc2[nH]c3c(=O)n(Cc4ccccn4)cnc3c2c1 | 7.52%
CCc1ccccc1NC(=O)[C@@H]1CCC(=O)N1C1OC(=O)c2c1ccc(OC)c2OC (stereo partly drawn) | 18.1%
CC(C)[C@@H](C(=O)O)N(Cc1cccc(CN([C@H](C(=O)O)C(C)C)S(C)(=O)=O)c1)S(C)(=O)=O | 9.86%
Cc1cn(C2OC[C@@H](O)[C@@H]2CO)c(=O)[nH]c1=O (stereo partly drawn) | -25.3%
COC(=O)[C@@H]1C[C@@]2(O)[C@@H](O)[C@@H](O)[C@@H](O)C[C@H]2N1Cc1ccc(C)s1 | 10.5%
COC(=O)[C@@]1(C)[C@H]2C(=O)N(Cc3ccccc3)C(=O)[C@H]2[C@H]2CN=C(SCC3CC3)N21 | 16.2%
Cc1ccc(C)c(NC(CC(=O)c2ccccc2)C(=O)OCC(=O)c2cccs2)c1 (stereo not drawn) | -9.67%
C=CCOc1ccc(/C=C/C(=O)OC(C)C(=O)Nc2ccc(NC(C)=O)cc2)cc1 (stereo not drawn) | 4.16%
Cc1ccc(C)c(NS(=O)(=O)c2c(C)[nH]c(C)c2C(=O)N2CCCCC2)c1 | -0.656%
Clc1ccc(-c2nc3ccccn3c2CN2CCSCC2)cc1 | 15.3%
COc1ccc(CN(C)C(=O)c2cc(-c3ccc(C)cc3C)nc3ccccc23)c(OC)c1OC | 68.6% (active)
COc1cc(SC)ccc1C(=O)Nc1nc(C)cs1 | 70.4% (active)
CCOC(=O)c1c(-c2cccc(C)c2)csc1NC(=O)c1c(-c2ccccc2)noc1C | 94.3% (active)
CCSc1nsc(NC(=O)Nc2cccc(C(C)=O)c2)n1 | 62.3% (active)
COc1ccc2c(c1OC)C(=O)OC2Nc1nc(-c2ccccc2)cs1 (stereo not drawn) | 98.5% (active)
CCN1/C(=C\c2ccc3ccccc3[n+]2CC)Sc2cc(C)ccc21 | 77.1% (active)

Reference: PubChem BioAssay AID485346 (Sanford-Burnham Center for Chemical Genomics, 2010)
